Reference: PubChem BioAssay (NCATS)
Inconclusive results are not listed. A call without a number means that no potency is given here. Values without a mark were called inactive. The source made the active and inactive calls. Calls come from the whole dose curve; as a rule, active = well fitted curve in the direction sought with a large enough effect; inconclusive = small, poorly fitted or top-dose-only effect, or another doubt; inactive = no such curve, though single readings can be large; an effect the other way counts as inactive or inconclusive.

Experiments:
[1] = BET inhibitor-based combinations targeting novel dependencies in MECOM-rearranged (r) AML: SET-2 cell line (AID 2202231); conditions: SET-2 AML cells viability, CellTiter-Glo luminescence, 48 h; viability: stronger effect = lower value, concentration not given here; note: nearly all actives have a fitted effect of over 35% in size; note: potency is the fitted concentration of half-maximal effect
In short: (§1)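 AML cell lines seeded at 500 cells/well, treated with 11-point dose curves for 48 h. Viability by CellTiter-Glo luminescence, normalised to DMSO and empty wells; activity expressed as AUC and per-cell-line Z-transformed AUC.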

[2] = BET inhibitor-based combinations targeting novel dependencies in MECOM-rearranged (r) AML: OCI-AML3 cell line (AID 2202232); conditions: Potency: OCI-AML3 viability; note: nearly all actives have a fitted effect of over 35% in size; note: potency is the fitted concentration of half-maximal effect
In short: as §1

[3] = BET inhibitor-based combinations targeting novel dependencies in MECOM-rearranged (r) AML: MV-4-11 cell line (AID 2202233); note: nearly all actives have a fitted effect of over 45% in size; note: potency is the fitted concentration of half-maximal effect
In short: (§2)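 Cells at 500/well were exposed for 48 hr to MIPE v5.0 drugs as 11-point dose curves. Viability was read by CellTiter-Glo luminescence and normalized to DMSO and empty-well controls. Activity was expressed as AUC and per-cell-line Z-AUC.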

[4] = BET inhibitor-based combinations targeting novel dependencies in MECOM-rearranged (r) AML: HNT-34 cell line (AID 2202234); note: nearly all actives have a fitted effect of over 35% in size; note: potency is the fitted concentration of half-maximal effect
In short: as §2

[5] = BET inhibitor-based combinations targeting novel dependencies in MECOM-rearranged (r) AML: UCSD-AML1 cell line (AID 2202235); note: series mostly up to about 46 µM; nearly all actives have a fitted effect of over 40% in size
In short: as §2

[6] = BET inhibitor-based combinations targeting novel dependencies in MECOM-rearranged (r) AML: AML-191 cell line (AID 2202236; note: nearly all actives have a fitted effect of over 35% in size; note: potency is the fitted concentration of half-maximal effect)
In short: as §1

[7] = BET inhibitor-based combinations targeting novel dependencies in MECOM-rearranged (r) AML: AML-194 cell line (AID 2202237; note: nearly all actives have a fitted effect of over 40% in size)
In short: as §1

SMILES	viability [1]	Potency [2]	Potency [3]	Potency [4]	Potency [5]	Potency [6]	Potency [7]	Potency [1]
CC1(C)S[C@H]2[C@H](NC(=O)[C@@H](N)c3ccc(O)cc3)C(=O)N2[C@H]1C(=O)O	99.7%	inactive	inactive	inactive	inactive	inactive	inactive	–
Nc1cccc2c1CN([C@H]1CCC(=O)NC1=O)C2=O	111%	inactive	inactive	1.18 µM (active)	inactive	inactive	inactive	–
COc1nnc2ccc(N3CCC(c4ccc(OCCN5CCN(C)C(=O)[C@H]5C)cc4)CC3)nn12	–	0.0417 µM (active)	0.059 µM (active)	0.105 µM (active)	–	0.0833 µM (active)	–	0.148 µM (active)
